Shown are actives, neighbours in structure and some others; about 2.4% of the full set was active somewhere.
Pol eta inh = DNA polymerase eta (human) inhibition; AID 588591; recombinant Pol eta, fluorescent DNA replication assay; 390,000 tested, 1.2% active; Potency, µM (titrated, usually from 114 µM), inactives show at the top dose activity change, negative = inhibition, actives largely listed as inhibitors; Q9Y253; further: on the % scale 0 is the no-effect control and ±100 the full control effect
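Pol eta (10 nM) was preincubated with compounds for 15 min at room temperature, after which fluorescent replication substrate (50 nM final) was added to start the reaction. Fluorescence was read kinetically at 0 and 10 min.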
FEN1 inhibitor = inhibitors of human flap endonuclease 1 | P39748 | Recombinant FEN1 flap cleavage, fluorescence, 15 min | 390,000 tested, 0.35% active | Potency, µM (highest dose often 114 µM), for inactives: at the top dose activity change, negative = inhibition, actives largely listed as inhibitors; further: on the % scale 0 is the no-effect control and ±100 the full control effect; nearly all actives have a fitted effect of over 65% in size
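In this screen, 50 nM flap DNA substrate was added to 10 nM FEN1 pretreated with compound for 15 min at room temperature; cleavage was followed with reads at 0 and 15 min, and Hill fitting gave concentration–response parameters.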
WRN inhibitor = WRN helicase (human) inhibition; Q14191; WRN helicase unwinding, fluorescent forked duplex, kinetic; Potency, µM (doses to about 114 µM), without a hit: at the highest dose activity change, negative = inhibition, most hits filed as inhibitors; 360,000 tested, 0.46% active; further: on the % scale 0 is the no-effect control and ±100 the full control effect; nearly all actives have a fitted effect of over 55% in size
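WRN at 20 nM final preincubated with compound 15 min at room temperature; reaction started with 100 nM fluorophore/quencher forked duplex oligonucleotide and 2 mM ATP final. Unwinding followed kinetically by red fluorescence (ex 525, em 598 nm).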
POLI inh = inhibitors of human DNA polymerase iota; Potency, µM (titrated, usually from 115 µM), inactives show at the top dose activity, negative = inhibition, actives largely listed as inhibitors; Q9UNA4; Pol iota fluorescent replication assay, 10 min; 390,000 tested, 1% active
Target sequence (Q9UNA4 whole entry, looked up): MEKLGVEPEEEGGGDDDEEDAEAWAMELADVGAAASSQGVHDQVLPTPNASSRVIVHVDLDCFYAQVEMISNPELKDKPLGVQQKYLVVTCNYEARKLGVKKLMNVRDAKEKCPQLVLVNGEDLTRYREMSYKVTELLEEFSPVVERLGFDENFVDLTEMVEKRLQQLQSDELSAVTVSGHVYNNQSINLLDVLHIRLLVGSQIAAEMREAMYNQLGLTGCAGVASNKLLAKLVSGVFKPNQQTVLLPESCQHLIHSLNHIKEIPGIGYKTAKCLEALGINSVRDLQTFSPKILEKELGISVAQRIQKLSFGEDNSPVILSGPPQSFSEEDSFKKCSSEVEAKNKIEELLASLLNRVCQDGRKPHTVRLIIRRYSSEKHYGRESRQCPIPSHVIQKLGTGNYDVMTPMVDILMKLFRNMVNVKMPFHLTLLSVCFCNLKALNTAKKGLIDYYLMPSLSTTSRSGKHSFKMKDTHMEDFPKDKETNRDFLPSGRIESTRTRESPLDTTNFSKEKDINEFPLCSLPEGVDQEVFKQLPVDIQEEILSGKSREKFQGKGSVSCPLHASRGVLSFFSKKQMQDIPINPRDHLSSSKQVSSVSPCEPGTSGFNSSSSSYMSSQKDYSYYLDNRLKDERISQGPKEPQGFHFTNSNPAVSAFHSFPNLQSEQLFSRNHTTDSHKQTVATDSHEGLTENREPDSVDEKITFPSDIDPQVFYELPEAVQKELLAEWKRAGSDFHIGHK
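Fluorescent replication assay read twice, at 0 min and 10 min after adding 50 nM (final) substrate. Enzyme (10 nM) and compounds were first incubated 15 min at room temperature; enzyme-free buffer wells were negative controls.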
Pol beta inh = blocks human DNA polymerase beta activity; Pol beta primer extension/strand displacement, fluorescence kinetic; AID 485314; Potency, µM (series often up to 114 µM), inactives show at the top dose activity change, negative = inhibition, usual class: inhibitors; 340,000 tested, 1.3% active; further: on the % scale 0 is the no-effect control and ±100 the full control effect
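Enzyme-only controls used 10 nM Pol beta; buffer lacking enzyme served as negative control. Compound preincubated 15 min, then 50 nM substrate added; 0 and 10 min reads at room temperature.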
Pol kappa inh = blocks human DNA polymerase kappa activity; Q9UBT6; purified Pol kappa, fluorescent DNA synthesis assay, 10 min; Potency, µM (doses to about 107 µM), inactives show at the top dose activity, negative = inhibition, usual class: inhibitors; 400,000 tested, 0.53% active; further: on the % scale 0 is the no-effect control and ±100 the full control effect
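10 nM Pol kappa was preincubated with compounds for 15 min at room temperature. Reaction started with 50 nM (final) substrate. Fluorescence read kinetically at 0 and 10 min.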
An asterisk follows results filed as active; ? = inconclusive; nt = no result shown; [ ] = dose if it differs, or a comment. The call rests on the fitted dose curve; in most records, active means well fitted curve in the direction sought with a large enough effect; inconclusive means small, poorly fitted or top-dose-only effect, or another doubt; inactive means no such curve, though single readings can be large; an effect the other way counts as inactive or inconclusive. Potency means the concentration at half of the fitted maximal effect.

SMILES	Pol eta inh	FEN1 inhibitor	WRN inhibitor	POLI inh	Pol beta inh	Pol kappa inh
COc1ccc(CNC(=O)COC(=O)c2cc(-c3ccco3)nc3ccccc23)cc1	nt	nt	nt	nt	7.1µM*	nt
COc1ccc2nc(SC)c(C#N)cc2c1	-1%	12%	2%	89µM*	29%	15%
Cc1cc2c(N)cccc2nn1	-11%	?	?	5.6µM*	22µM*	89µM*
O=C(Cc1ccc(S(=O)(=O)N2CCOCC2)s1)NCC1CCCCC1	?	3%	-12%	-17%	?	-29%
CC(C)(C)c1ccc(N2C[C@@H](COc3ccc(C(=O)O)cc3)CC2=O)cc1	nt	nt	nt	nt	nt	19%[60.1 µM]
COc1ccc2nc(-c3ccco3)c(-c3ccco3)nc2c1	3.2µM*	?	45µM*	?	22µM*	?
COC(=O)c1ccc(CC(=O)c2c(C)cc(O)cc2O)o1	?	?	?	?	?	25µM*
Cc1ccc(C(=O)COC(=O)c2ccc(Cl)c(N)c2)s1	-7%	-4%	?	0%	nt	-2%
CCC(CC)c1nnc(NC(=O)COc2ccc3c(C)cc(=O)oc3c2)s1	-8%	7%	-5%	-4%	5%	-3%
CSCC[C@H](N)C(=O)N[C@@H](CO)C(=O)N[C@@H](CCCN=C(N)N)C(=O)N1CCC[C@H]1C(=O)N[C@@H](C)C(=O)N[C@@H](CS)C(=O)N1CCC[C@H]1C(=O)N[C@@H](CC(N)=O)C(=O)N[C@@H](CC(=O)O)C(=O)N[C@@H](CCCCN)C(=O)N[C@@H](Cc1ccc(O)cc1)C(=O)N[C@@H](CCC(=O)O)C(=O)O	nt	nt	nt	nt	nt	15%[60.1 µM]
CC[C@H](C)[C@H](NC(=O)[C@H](Cc1ccc(O)cc1)NC(=O)[C@H](Cc1cnc[nH]1)NC(=O)[C@H](CCCNC(=N)N)NC(=O)[C@H](CC(C)C)NC(=O)[C@H](C)NC(=O)[C@@H](N)CO)C(=O)N[C@@H](CC(N)=O)C(=O)N[C@@H](CC(C)C)C(=O)N[C@H](C(=O)N[C@H](C(=O)N[C@@H](CCCNC(=N)N)C(=O)N[C@@H](CCC(N)=O)C(=O)N[C@@H](CCCNC(=N)N)C(=O)N[C@@H](Cc1ccc(O)cc1)C(N)=O)[C@@H](C)O)[C@@H](C)CC	nt	nt	nt	nt	nt	7%[60.1 µM]
C=CCOc1ccc(C2OC34CCCCC3C(C#N)(C#N)C2(C#N)C(=N)O4)cc1 (configuration not stated)	4%	-8%	-30%	?	17%	-7%
Cc1ccc(Cl)cc1-n1ncc2c(N3CCN(Cc4ccccc4)CC3)ncnc21	-6%	9%	nt	18%	6%	-20%[60.1 µM]
CN(C)c1ccc(C(I)C(I)c2ccnc3ccccc23)cc1 (configuration not stated)	nt	79µM*	nt	-7%	nt	-2%
Cc1c(CC(=O)O)c(=O)oc2c(C)c3occ(-c4ccc(F)cc4)c3cc12	0%	?	-10%	-12%	50µM*	7%
CCOC(=O)C[n+]1c(C)sc2ccc(OC)cc21	-13%	-4%	50µM*	?	21%	1%
COc1ccc(-c2oc3ccccc3c(=O)c2OCC(=O)O)cc1	3%	0%	5%	35%	1%	-12%
CC[C@H](C)[C@H](NC(=O)CNC(=O)[C@H](CCCNC(=N)N)NC(=O)[C@H](CO)NC(=O)[C@H](C)NC(=O)[C@H](Cc1ccc(O)cc1)NC(=O)[C@H](Cc1c[nH]c2ccccc12)NC(=O)[C@H](C)NC(=O)[C@@H]1CCCN1C(=O)[C@H](CC(N)=O)NC(=O)[C@@H](NC(=O)[C@H](CC(=O)O)NC(=O)[C@@H]1CCCN1C(=O)[C@@H](NC(=O)[C@H](CCCNC(=N)N)NC(=O)[C@@H](NC(=O)[C@H](CCC(=O)O)NC(=O)[C@H](CCSC)NC(=O)[C@H](CO)NC(=O)[C@H](Cc1cnc[nH]1)NC(=O)[C@H](CCCNC(=N)N)NC(=O)[C@H](Cc1cnc[nH]1)NC(=O)[C@@H](NC(=O)[C@H](CCCNC(=N)N)NC(=O)[C@@H](N)CO)[C@@H](C)O)[C@@H](C)CC)[C@@H](C)O)[C@@H](C)CC)C(=O)N[C@@H](CCCNC(=N)N)C(=O)N1CCC[C@H]1C(=O)N[C@H](C(=O)NCC(=O)N[C@@H](CCCNC(=N)N)C(=O)N[C@@H](Cc1ccccc1)C(N)=O)C(C)C	nt	nt	nt	nt	nt	-5%[12 µM]
Cc1ccc(OCCC(=O)OCC(=O)Nc2ccc(Cl)cn2)cc1	16µM*	-5%	-13%[57.1 µM]	?	-21%	-38%
O=C(N=NC(=O)c1ccco1)c1ccc2c(O)n(N3C(=O)c4ccccc4C3=O)c(O)c2c1	?	-9%	-11%	-13%	45µM*	-15%
COc1ccc(CCNC(=O)c2cc3c(s2)-c2c(C)cccc2OC3)c(OC)c1	-11%	-8%	nt	4%	8%	4%
Cc1ccccc1NC1=C/C(=N\S(=O)(=O)c2cccs2)c2ccccc2C1=O	11µM*	-3%	-12%[57.1 µM]	3.2µM*	26%	-21%
COc1ccc(NC(=O)c2ccccc2OCC(=O)Nc2ccc(Br)cc2)cc1	nt	-12%	nt	-3%	nt	-12%
Cc1[nH]c2ccccc2c1N=Nc1ccccc1C(=O)O	35µM*	?	?	?	32µM*	?
Cc1ncc(CO)c(/C=N/NC(=O)c2cc(O)c(O)c(O)c2)c1O	nt	nt	nt	nt	0.32µM*	nt
CCCCCCSc1nc(O)c(C2OC(=O)c3c2ccc(OC)c3OC)c(=O)n1-c1ccccc1 (configuration not stated)	18µM*	-6%	-29%[57.1 µM]	?	-20%	-27%
CCN(CC)C(=O)c1ccc(COc2ccc(Cl)c(C)c2)o1	-22%	-2%	-4%[57.1 µM]	27%	89µM*	0%
CN(C)S(=O)(=O)c1cccc(-c2nn(-c3ccccc3)cc2/C=C2\SC(=S)NC2=O)c1	14µM*	?	50µM*	?	20µM*	?
Cc1nc2ccccc2n1CCc1nc2c3ccccc3nc(SCC(=O)NCc3ccco3)n2n1	?	-17%	-27%	?	40µM*	-7%
